# Measured values from paper PMC4336329 (PLoS ONE, 2015).
# About 14,000 (4.5%) of roughly 310,000 compounds showed an effect of 50% or more. Effects have a minus sign here. Shown is part of a subset that was picked to be rich in strong results.
# Biological target: human ether-à-go-go-related gene (hERG) potassium channel (human, UniProt Q12809)
# Experiment: primary screen, population patch clamp on CHO cells stably expressing hERG; higher = less effect of the substance
# 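Note: peak tail current of the secondary pulse compared with the same well before compound.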
# Chain of human ether-à-go-go-related gene (hERG) potassium channel (Q12809 whole entry, looked up): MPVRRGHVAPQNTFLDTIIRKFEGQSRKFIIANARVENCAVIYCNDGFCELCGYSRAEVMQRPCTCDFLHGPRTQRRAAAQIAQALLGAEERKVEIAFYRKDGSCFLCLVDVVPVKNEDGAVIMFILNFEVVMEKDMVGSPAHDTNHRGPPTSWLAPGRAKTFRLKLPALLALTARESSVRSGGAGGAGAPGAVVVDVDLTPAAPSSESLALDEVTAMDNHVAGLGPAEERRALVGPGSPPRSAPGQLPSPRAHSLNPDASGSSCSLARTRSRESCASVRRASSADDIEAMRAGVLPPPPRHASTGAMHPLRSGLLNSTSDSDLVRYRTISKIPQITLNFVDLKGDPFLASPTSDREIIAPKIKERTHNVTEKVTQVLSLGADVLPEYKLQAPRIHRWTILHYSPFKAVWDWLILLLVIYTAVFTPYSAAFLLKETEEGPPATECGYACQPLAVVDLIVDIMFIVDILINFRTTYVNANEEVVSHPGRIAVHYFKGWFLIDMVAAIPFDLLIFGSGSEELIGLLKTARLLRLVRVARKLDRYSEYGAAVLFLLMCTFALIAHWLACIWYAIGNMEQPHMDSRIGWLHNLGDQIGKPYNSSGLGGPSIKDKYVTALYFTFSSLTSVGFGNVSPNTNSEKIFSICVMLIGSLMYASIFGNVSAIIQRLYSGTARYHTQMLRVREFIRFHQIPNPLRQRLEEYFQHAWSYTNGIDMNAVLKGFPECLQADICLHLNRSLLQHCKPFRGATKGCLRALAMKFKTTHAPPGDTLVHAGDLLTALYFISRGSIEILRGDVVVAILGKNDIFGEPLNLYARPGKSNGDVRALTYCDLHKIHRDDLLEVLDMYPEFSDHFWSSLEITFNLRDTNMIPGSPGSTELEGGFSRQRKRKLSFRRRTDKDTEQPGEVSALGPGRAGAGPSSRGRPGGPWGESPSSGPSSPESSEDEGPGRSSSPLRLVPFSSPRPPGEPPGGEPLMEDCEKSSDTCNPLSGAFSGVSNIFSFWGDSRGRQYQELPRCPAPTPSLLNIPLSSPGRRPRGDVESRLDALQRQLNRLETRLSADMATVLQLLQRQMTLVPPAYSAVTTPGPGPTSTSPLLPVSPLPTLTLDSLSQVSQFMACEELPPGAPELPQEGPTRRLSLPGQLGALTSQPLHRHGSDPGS
row,Structure (SMILES),"hERG current change (%, negative = inhibition) at 10uM"
1,CCN(CC)CCNC(=O)c1c(O)c2ccccc2n(Cc2ccccc2)c1=O.Cl,-63%
2,COC1c2ccccc2C(=O)N1Cc1ccc(F)cc1 (stereo not drawn),5.48%
3,Cc1ccc(Cn2c(C)cc3c(c2=O)C(c2cccs2)C(C#N)=C(N)O3)cc1 (stereo not drawn),15.8%
4,CO[C@@]1(NC(=O)CSCC#N)C(=O)N2C(C(=O)[O-])=C(CSc3nnnn3C)CS[C@@H]21.[Na+],4.09%
5,CC(=O)N1CCc2c(sc(NC(=O)CS(=O)(=O)c3ccc(F)cc3)c2C(N)=O)C1,15.7%
6,Cc1cccc(N(Cc2ccccc2)C(=O)c2cc(S(=O)(=O)N3CCOCC3)ccc2Cl)c1,-13.3%
7,COc1ccccc1N1CCN(C(=O)C(=O)c2c[nH]c3ccccc23)CC1,0.156%
8,CCOc1ccc(CCNC(=O)COC(=O)c2cccnc2OCC)cc1OCC,-1.87%
9,CCCCc1ncc(CN2CCN(Cc3ccc(C)cc3)C(CCO)C2)[nH]1 (stereo not drawn),-57.9%
10,N#CC(C#N)=C1C=CC=CN1/C(=C\c1ccco1)C(=O)c1ccccc1,-57.8%
11,Cc1cc(C)cc(C(=O)NCC(=O)OCC(=O)c2c(N)n(C)c(=O)n(C)c2=O)c1,17.4%
12,CC(NC(=O)CSc1nnc(-c2cc3cc(Cl)ccc3o2)n1C)c1ccccc1 (stereo not drawn),-12%
13,Nc1ccccc1C(=O)N/N=C1/C2CN3CCN(C2)CC1(Cc1ccccc1)C3,-37.8%
14,Cl.c1ccc(N2CCN(c3nc(NCc4ccco4)c4ccccc4n3)CC2)cc1,-73.6%
15,CCCOc1ccc(C(=O)Nc2cccnc2)cc1,3.01%
16,COC(=O)c1sc(N2C(=O)C(O)=C(C(=O)c3ccc(C)o3)C2c2ccco2)nc1C (stereo not drawn),-4.73%
17,CN(CCOc1ccc(Br)cc1)CC(O)COc1ccc(C#N)cc1 (stereo not drawn),-16.3%
18,CC(=O)Nc1ccc(NC(=O)C(C)OC(=O)CCC(=O)c2ccc(F)cc2)cc1 (stereo not drawn),-7.13%
19,COc1ccc(N2CCN(C3CCCN(Cc4cccc(C(C)=O)c4)C3)CC2)cc1 (stereo not drawn),-30.2%

row,Structure (SMILES),"hERG current change (%, negative = inhibition) at 10uM"
1,Cc1cccc(N/N=C/c2ccc(C)s2)c1,19.7%
2,Cc1cccc(C(=O)NNC(=O)c2csc(N3CCOCC3)n2)c1C,-9.89%
3,CC1CCN(C(=S)Nc2ccc(F)cc2)CC1,3.1%
4,O=C(Nc1cccc(-c2cccc(Cl)c2)c1)C1CCN(C2CCC2)CC1,-73.7%
5,O=C(Cc1ncc(C(F)(F)F)cc1Cl)NCc1cccnc1,17.1%
6,OC(CNC1CCCCC1)c1ccccc1 (stereo not drawn),12.1%
7,COc1cccc(NC(=O)CN2C(=O)COc3ccc(S(=O)(=O)N4CCOCC4)cc32)c1,15.6%
8,OCCN1CCN(c2nnc(-c3ccccc3)c3ccccc23)CC1,-23.5%
9,Cl.O=[N+]([O-])c1ccc(CN2CCN(c3ccc4ccccc4n3)CC2)cc1,-12.1%
10,COc1ccc(C2=NS(=O)(=O)N(C)C(C(=O)N3CCCCC3)=C2)cc1OC,-4.54%
11,O=C1CCC(=O)N1OCCCOc1ccccc1,-2.09%
12,COc1ccc(OCc2cc(C(=O)O)c(C)o2)cc1,2.69%
13,OCCc1ccc(O)c(-n2nc3ccccc3n2)c1,-17.1%
14,CCCCN=Cc1sc2ccc(OCC)cc2c1O,3.66%
15,CCN(Cc1ccccc1)Cc1ccc(OCc2ccccc2)c(OC)c1,-31.2%
16,O=C(Cn1cnc2ccccc2c1=O)Nc1cccc(-c2nnc3n2CCCCC3)c1,0.387%
17,Cc1csc(NC(=O)CSc2nnc(C)n2Cc2ccco2)n1,-1.85%
18,Cc1ccc(S(=O)(=O)n2[nH]c(=O)cc2NC(=O)c2cccs2)cc1,-0.667%
19,Cc1ccccc1CCNCc1cc2cccc(C)c2[nH]c1=O,-52.2%

row,Structure (SMILES),"hERG current change (%, negative = inhibition) at 10uM"
1,Cn1c(CC(=O)Nc2ccccc2Cl)nnc1SCC(=O)NC1=NCCS1,14.7%
2,CN(CC(=O)Nc1cccc(F)c1)CC(=O)Nc1cccc([N+](=O)[O-])c1,-39.7%
3,COc1ccc(C2CC(c3ccccc3)=NN2S(=O)(=O)c2ccccc2)cc1 (stereo not drawn),14.8%
4,CCn1cc(/C=N\NC(=O)Cc2ccc([N+](=O)[O-])cc2)c(C)n1,-25.1%
5,CN1CCCC2(CCCN(Cc3nc(Cc4cccc(C(F)(F)F)c4)no3)C2)C1 (stereo not drawn),-45.2%
6,CCC(CC)c1nnc(NC(=O)C2CC(=O)N(CCc3ccc(OC)c(OC)c3)C2)s1 (stereo not drawn),-0.537%
7,O=C(CSc1nc(=O)n(CCN2CCOCC2)c2c1CCC2)Nc1ccc(OC(F)(F)F)cc1,-71.8%
8,O=C(Nc1ccccc1N1CCOCC1)c1cccnc1,15%
9,COc1cccc(Cn2cc(C)cc(NC(=O)NCc3ccccc3)c2=O)c1,11.9%
10,O=C(CCc1ccccc1)Nc1ccnn1C1CCN(Cc2ncc[nH]2)CC1,19%
11,O=C(NCc1ccc2c(c1)OCO2)C1CC(=O)N(CCc2ccc(Cl)cc2)C1 (stereo not drawn),-54.1%
12,Cc1cc(C)c2cc(C#N)c(NCCCNC(=O)CCC(=O)O)nc2c1,12.2%
13,CC(NC(=O)COC(=O)c1ccc(N(C)C)cc1)c1ccccc1 (stereo not drawn),3.44%
14,CCc1ccc2oc(C(=O)N3CCN(c4ccccc4OC)CC3)cc(=O)c2c1,-68.7%
15,COC(=O)c1[nH]c2cc(OC)ccc2c1NC(=O)c1c(F)cccc1F,2.79%
16,O=C(NCCCc1ccncc1)C1CCC(=O)N(Cc2cccc(C(F)(F)F)c2)C1 (stereo not drawn),-18.7%
17,CCOC(=O)CC1(c2ccccc2)CCOC(C)(C)C1 (stereo not drawn),10.2%
18,COc1ccc(OC)c(N)c1.Cl,20.5%
19,CCC(N=c1cc(-c2ccc(OC)cc2)oc2ccc(C)cc12)C(=O)O (stereo not drawn),-74.4%
